Source: PubChem (National Center for Advancing Translational Sciences (NCATS))
The list is not random: actives were taken first. Their share in the collection is about 2.1%.
Abeta rescue: compounds reversing amyloid beta toxicity in yeast; 410,000 tested, 0.063% active; Potency, µM (series often up to 46.1 µM), most hits filed as activators; yeast expressing A-beta42, growth rescue, OD600, 48 h; response scale: 0% DMSO, 100% iron-clioquinol control; also: nearly all actives have a fitted effect of over 55% in size
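Yeast A-beta toxicity model in growth medium with pinned compounds, 48 h at 30 C; growth read as absorbance at 600 nm. Normalized to FeCl3/clioquinol equimolar mix (positive) and DMSO (negative).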
aSyn rescue: rescues yeast growth from alpha-synuclein toxicity; Yeast expressing alpha-synuclein, growth rescue, BacTiter-Glo, 24 h; Potency, µM (doses to about 46.1 µM), without a hit: top-dose growth rescue (activation), most hits filed as activators; 370,000 tested, 0.14% active; also: % of control where 0% means no effect; nearly all actives have a fitted effect of over 65% in size
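Readout is rescue of growth in alpha-synuclein-expressing yeast, so inhibitors of toxicity appear as activators. Growth after 24 hr at 30 deg C in galactose medium is quantified by luminescence.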
TDP-43 yeast inh: rescues yeast growth from TDP-43 toxicity | TDP-43 expressing yeast growth rescue, BacTiter-Glo, 24 h | Potency, µM (top dose mostly 46.1 µM), without a hit: at the top dose growth rescue (activation), usual class: activators | 410,000 tested, 1.8% active | AID 652104; also: % of control where 0% means no effect; nearly all actives have a fitted effect of over 50% in size
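Luminescence from BacTiter-Glo reports growth of TDP-43-expressing yeast after 24 hr at 30 deg C with compound. Cells were raffinose-pregrown to mid-log, then seeded in galactose medium at OD600=0.02.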
FUS yeast rescue: FUS proteinopathy suppression in yeast; S. cerevisiae FUS-expressing, growth rescue, OD600, 24 h; Potency, µM (series often up to 76.6 µM), usual class: activators; 390,000 tested, 0.24% active; AID 1347120;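 also: plate controls were DMSO vehicle for no effect and reference control for full effect; nearly all actives have a fitted effect of over 55% in size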
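Yeast FUS proteinopathy model; galactose-induced FUS (2%), starting OD 0.005. Cpds in dilution series, 24hr, 30C, 99% humidity. Abs 600 nm growth. Pos ctrl CP55940 (top 92uM final); neg ctrl DMSO.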
Starred values were filed as active, the others as inactive; [ ] = dose if it differs, or a comment. Calls follow the shape of the dose curve; as a rule, active = well fitted curve in the direction sought with a large enough effect; inconclusive = small, poorly fitted or top-dose-only effect, or another doubt; inactive = no such curve, though single readings can be large; an effect the other way counts as inactive or inconclusive. Potency is read from the fitted curve at half-maximal effect.

For Cc1ccc(-c2nc(C(=O)NCC3CCCO3)cc3c2[nH]c2ccccc23)cc1 (stereo not drawn) the results were Abeta rescue inactive, aSyn rescue inconclusive, TDP-43 yeast inh 25µM* and FUS yeast rescue inactive.
`O=S(=O)(c1ccccc1C(F)(F)F)N1CCN(c2nc(-c3ccccc3)nc3ccccc23)CC1` gave aSyn rescue -7%.
Screening COc1ccc(-c2csc(C(O)c3cccc(OC)c3)n2)cc1 (stereo not drawn) returned Abeta rescue inconclusive, aSyn rescue 3.5µM*, TDP-43 yeast inh 20µM* and FUS yeast rescue inactive.
Screening O=C1C(=O)c2c(ccc3ccccc23)-c2ccccc21 returned Abeta rescue inactive, aSyn rescue -27%, TDP-43 yeast inh 2µM* and FUS yeast rescue inactive.
Screening C#CCSc1nnc(CSc2nc3ccccc3s2)n1-c1ccccc1 returned Abeta rescue inactive, aSyn rescue -12%, TDP-43 yeast inh 22µM* and FUS yeast rescue inactive.
CCOC(=O)C1CCN(C(c2cccnc2)c2c(NC(=O)c3ccco3)sc(C)c2C)CC1 (stereo not drawn) was read as Abeta rescue inactive, aSyn rescue 9% and TDP-43 yeast inh 14µM*.
`O=C(NC1CCCCC1)c1c[nH]c2ccc(S(=O)(=O)Nc3ccccc3F)cc2c1=O` gave Abeta rescue inactive, TDP-43 yeast inh 16% and FUS yeast rescue inactive.
`CCCOc1ccccc1C(=O)N1CCC(c2nc3ccccc3s2)CC1` gave Abeta rescue inactive, TDP-43 yeast inh inconclusive and FUS yeast rescue inactive.
COc1ccc(CSCC(=O)Nc2ccc(S(=O)(=O)N3CCCCCC3)cc2)cc1 was read as Abeta rescue inactive, aSyn rescue 4% and TDP-43 yeast inh 18µM*.
For COc1ccc(C(C)NC(=S)NCc2ccc(F)cc2)cc1 (stereo not drawn) the results were Abeta rescue 11µM*, aSyn rescue 0%, TDP-43 yeast inh inconclusive and FUS yeast rescue inactive.
For COc1ccc(NC(=S)NC(=O)c2ccccc2)cn1 the results were Abeta rescue inactive, aSyn rescue 2%, TDP-43 yeast inh 5% and FUS yeast rescue inactive.
C1=Nc2ccccc2/C1=C/c1c[nH]c2ccccc12 was read as aSyn rescue 4%.
`Cc1ccccc1N1CCN(C(=O)CN2C(=O)CC(C)(C)S(=O)(=O)c3ccccc32)CC1` gave FUS yeast rescue inactive.
For Cc1ccc(NC(=O)O/N=C/c2ccc(F)cc2)cc1 the results were Abeta rescue inactive, aSyn rescue -19%, TDP-43 yeast inh 6% and FUS yeast rescue inactive.
`COc1ccccc1Cc1c(-c2ccc(C)cc2)nc2ccc(Br)cn12` gave Abeta rescue inactive, aSyn rescue -2%, TDP-43 yeast inh 3% and FUS yeast rescue inactive.
`O=C(Nc1nnc(-c2ccc3c(c2)CCCC3)o1)c1ccccc1` gave Abeta rescue inconclusive, aSyn rescue inconclusive, TDP-43 yeast inh 5µM* and FUS yeast rescue inactive.
Screening COc1ccc(CCNS(=O)(=O)c2ccc(Br)s2)cc1 returned Abeta rescue inactive, aSyn rescue 1%, TDP-43 yeast inh 11µM* and FUS yeast rescue inactive.
`CCCOc1ccc(CNC(=O)c2cc3oc4ccccc4c3n2C)cc1` gave Abeta rescue inactive, TDP-43 yeast inh 7% and FUS yeast rescue inactive.
`COc1ccc(-c2nnc(SC(C)C(=O)Nc3cccc(Cl)c3)o2)cc1` (stereo not drawn) gave Abeta rescue inactive, aSyn rescue 14%, TDP-43 yeast inh 13µM* and FUS yeast rescue inactive.
Screening Nc1ccc(C#Cc2ccccc2)cc1 returned Abeta rescue inactive, aSyn rescue 5%, TDP-43 yeast inh 14µM* and FUS yeast rescue inactive.
`CC1(C(=O)NS(=O)(=O)c2ccccc2Cl)CCN1C(=O)C1(c2ccc(Cl)cc2)CC1` (stereo not drawn) gave Abeta rescue inactive, aSyn rescue 2%, TDP-43 yeast inh 35µM* and FUS yeast rescue inactive.
For CCCCN(CCCC)S(=O)(=O)c1ccc(C(=O)Nc2nnc(CSC)o2)cc1 the results were Abeta rescue inactive, aSyn rescue inconclusive, TDP-43 yeast inh 21% and FUS yeast rescue inactive.
Screening CC(C)c1ccc(NC(=O)CSC2=Nc3ccccc3C3=NC(CC(=O)NCc4cccs4)C(=O)N23)cc1 (stereo not drawn) returned Abeta rescue 13µM*, TDP-43 yeast inh inconclusive and FUS yeast rescue inactive.
For C#CCOC(=O)Nc1cccn(Cc2c(Cl)cccc2Cl)c1=O the results were Abeta rescue inactive, aSyn rescue -8%, TDP-43 yeast inh 11µM* and FUS yeast rescue inactive.
For O=c1c2c(C(F)(F)F)cc(C(F)(F)F)nc2[nH]n1-c1ccccc1 the results were Abeta rescue inactive, aSyn rescue -14%, TDP-43 yeast inh -23% and FUS yeast rescue inactive.
`COc1ccc(C2C(=O)N(C3CCC(C)CC3)CC(=O)N2C2CCCC2)cc1OC` (stereo not drawn) gave Abeta rescue inactive, TDP-43 yeast inh 3% and FUS yeast rescue inactive.
`O=C(CCCc1ccccc1)Nc1ccccc1[N+](=O)[O-]` gave Abeta rescue inactive, aSyn rescue 23%, TDP-43 yeast inh 11µM* and FUS yeast rescue inactive.
`O=C(Nc1nc2ncccn2c1-c1ccccc1)C1CC1` gave FUS yeast rescue inactive.
For COc1cc2c(cc1OC)C(c1ccc(F)cc1)N(c1cccc(C#N)c1)C(=O)C2 (stereo not drawn) the results were Abeta rescue inactive, TDP-43 yeast inh 11% and FUS yeast rescue inactive.
For Clc1ccc(-c2noc(CSc3nnc(-c4ccncc4)n3-c3ccccc3)n2)cc1 the results were Abeta rescue inactive, aSyn rescue 10%, TDP-43 yeast inh -1% and FUS yeast rescue inconclusive.
`O=C(CSc1ccccc1Cl)N1CCC(c2nc3ccccc3s2)CC1` gave Abeta rescue inactive, aSyn rescue inconclusive, TDP-43 yeast inh inconclusive and FUS yeast rescue inactive.
CCCOc1ccc(F)cc1-c1cc(C(=O)NCc2ccccc2)[nH]n1 was read as Abeta rescue inactive, aSyn rescue 0%, TDP-43 yeast inh inconclusive and FUS yeast rescue inactive.
`Nc1cccnc1Sc1cccc(Cl)c1` gave Abeta rescue inactive, aSyn rescue 14%, TDP-43 yeast inh 18µM* and FUS yeast rescue inactive.
Screening Cc1nn(-c2ccccc2)c2sc(C(=O)O)cc12 returned Abeta rescue inactive, aSyn rescue -22%, TDP-43 yeast inh inconclusive and FUS yeast rescue inactive.
